One may read the inhibition as the drop in the measured response relative to a control, in per cent.

Each structure is given as a SMILES string. Among all 290,000 compounds or so, about 11,000 (3.8%) were called active. For the sample, actives were picked, then their nearest neighbours and some compounds at random. A number with no mark means an inactive call.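 The calls were made as follows: active = mean replicate inhibition above about 79%, with every replicate also reaching it (limit read from the data); inconclusive = only one of the two criteria met; inactive = mean below limit and not every replicate reaching it.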

The target in the experiment is FAD-linked sulfhydryl oxidase ALR (Homo sapiens) (UniProt P55789). In words: inhibitors of human ALR sulfhydryl oxidase, primary screen, biochemical, H2O2 detection, HRP-luminol luminescence, single point (AID 485317). The note with it: purified ALR, DTT oxidation, stronger effect = higher value, concentration not given here.
Chain of FAD-linked sulfhydryl oxidase ALR (Homo sapiens) (P55789 whole entry, looked up): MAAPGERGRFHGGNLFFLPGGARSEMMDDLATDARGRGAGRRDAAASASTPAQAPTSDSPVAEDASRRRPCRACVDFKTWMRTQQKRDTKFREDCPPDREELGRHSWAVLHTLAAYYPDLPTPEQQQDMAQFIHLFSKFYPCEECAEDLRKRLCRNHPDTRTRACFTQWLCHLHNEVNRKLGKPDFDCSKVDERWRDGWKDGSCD
As for `O=C(C1CC1)N1CCN=C1SCc1ccc(Cl)cc1`, the inhibition is 98.3% (active).
`Cc1cccc(C)c1Nc1nnc(SCC(=O)NCCCN2CCCC2=O)s1`: the inhibition was 3.02%.
On to `Cc1ccc(C(=O)CSc2nnc(Cn3nnc4ccccc43)n2C)cc1`, for which the inhibition is 39.7%.
The value for `COc1ccc(OCC(=O)NNC(=O)c2ccc(-c3ccccc3)cc2)cc1` was 1.13%; that for `CCCCCCc1ccc(O)cc1O` was 84.4% (active).
Regarding `C=CCC(NCc1ccco1)c1ccc(OC)cc1` (configuration not stated), the inhibition was 1.8%.
For `COc1ccccc1N(CC(=O)Nc1ccc(C)cc1Cl)S(=O)(=O)c1cccs1`, the inhibition was -3.47%.
As for `Cc1cc(C(=O)COC(=O)CNC(=O)c2ccc(F)cc2)c(C)n1Cc1ccco1`, the inhibition was -2.4%.
Regarding `COc1cc(OC)c(N2CC(C(=O)Nc3cc(Cl)ccc3N3CCOCC3)CC2=O)cc1Cl` (configuration not stated), the inhibition was -7.16%.
`CC(=O)Nc1ccc(-c2csc(NC=C3C(=O)OC(C)(C)OC3=O)n2)cc1`: the inhibition is 98.2% (active).
On to `CC1Sc2ccc(C(=O)NCc3ccccc3Cl)cc2NC1=O` (configuration not stated), for which the inhibition is -5.05%.
On to `COc1ccc2cc(C(=O)NCC3CCCO3)[nH]c2c1` (configuration not stated), for which the inhibition is -17.8%.
Turning to `O=C1CN(C(=O)COC(=O)/C=C/c2ccc(F)cc2)c2ccccc2N1`, the inhibition was -2.48%.
Regarding `O=C(Cc1ccc(Br)cc1)NCCc1ccccc1`, the inhibition was -8.61%.
For the compound `CCOc1ccc(CCNC(=O)C2=C(C)C(=O)OC23CCC(C)CC3)cc1OCC` (configuration not stated), the inhibition is -1.93%.
Take `Cc1cc(C)cc(N)c1`: the inhibition was 8.46%.
Turning to `CC1CCc2sc(C(=O)NCC(c3ccco3)N3CCCCC3)cc2C1` (configuration not stated), the inhibition is -3.3%.
In the case of `CCc1ccc2nc(Nc3ncc(C(C)=O)c(C)n3)nc(C)c2c1`, the inhibition is -4.9%.
To `CN(CC(=O)Nc1ccc(F)c(F)c1F)C(=O)Cn1cnc2c1c(=O)n(C)c(=O)n2C` belongs -6.05%; to `COc1ccc(-c2c3c(=O)n(C)c(=O)n(C)c3cn2-c2cccc(OC)c2)cc1`, -5.98%; to `Cc1ccc(NC(=O)Cc2nc(COC(=O)C(C)NS(=O)(=O)c3ccc(C)cc3)cs2)cc1` (configuration not stated), 14%.
Regarding `CC(C)Cc1nc(N2CCOCC2)c(C#N)c2c1CCC2`, the inhibition was -5.9%.
Regarding `COc1ccc(S(=O)(=O)N(C)C[C@H]2Oc3c(NC(=O)Nc4ccc5c(c4)OCO5)cccc3C(=O)N([C@H](C)CO)C[C@@H]2C)cc1`, the inhibition is -7.29%.
The value for `CN(C)c1ccc(NC(=O)CSc2n[nH]c(-c3ccco3)n2)cc1` was 98.9% (active).
For the compound `Cc1ccc(S(=O)(=O)N2[C@@H](c3ccccc3F)C(C(=O)O)=CC[C@H]2c2ccc(Cl)cc2)cc1`, the inhibition is 2.55%.
On to `O=C(c1cnccn1)N1CCN(S(=O)(=O)c2cccc(Cl)c2)CC1`, for which the inhibition is -2.25%.
For `O=C(CC(n1cncn1)C(Cl)(Cl)Cl)c1ccc([N+](=O)[O-])cc1` (configuration not stated), the inhibition was 9.46%.
Regarding `NC(=O)c1ccccc1NC(=O)c1ccccc1F`, the inhibition was 0.399%.
For `COC(=O)c1cccc(C(=O)N2CCCC(Nc3ccc4c(c3)OCCO4)C2)c1` (configuration not stated), the inhibition was 93.9% (active).
With `Clc1ccccc1SCc1nc2ccccc2[nH]1`, the inhibition was -0.577%.
As for `C=CCC1=C/C(=C\c2c(N)n3nc(CC(=O)N4CCOCC4)sc3nc2=O)C=C(OC)C1=O`, the inhibition is 54.3%.
Consider `COC(=O)c1ccc(-c2c(-c3ccccc3)ncc3cc(OC)c(OC)cc23)cc1`, for which the inhibition is 1.43%.
To `CCOc1ccc(NC(=O)CSc2nc3ccccc3c(=O)n2Cc2cccs2)cc1` belongs -4.39%; to `COc1ccc(OCCNC(=O)c2cc(C3CC3)nc3c2cnn3C(C)C)cc1`, -7.42%; to `Nn1c(SCC(=O)Nc2nccs2)nncc1=O`, 98.8% (active).
`COc1ccc(C(=O)NCC(=O)N/N=C/c2ccc([N+](=O)[O-])s2)cc1OC`: the inhibition is -29.5%.
In the case of `CCC(CO)Oc1cc(NCc2ccccc2)c2ncn(C3CCCC3)c2c1` (configuration not stated), the inhibition is 15.4%.
`Cc1c(NC(=O)CSc2nnc(-c3cccnc3)n2N)c(=O)n(-c2ccccc2)n1C`: the inhibition was 1.09%.
Turning to `CCCn1nc(C(=O)NNC(=O)CCOc2ccccc2OCC)c2ccccc2c1=O`, the inhibition was 16.7%.
As to `CCC(=O)NNc1cc(=O)c2c(=O)n(C)c(=O)n(C)c2[nH]1`, the inhibition is -4.74%.
As for `O=C(COC(=O)c1cc(=O)[nH]c2ccccc12)NCc1cccc(Cl)c1`, the inhibition was 1.99%.
As to `COc1ccc(NC(=O)c2cc(-c3ccc(C)cc3)on2)cc1`, the inhibition is -7.55%.
On to `CN(c1ccc(O)cc1)c1nc(-c2cccnc2)cs1`, for which the inhibition is 95.1% (active).
For the compound `CC(OC(=O)c1c(F)cccc1F)C(=O)NCCC1=CCCCC1` (configuration not stated), the inhibition was -6.45%.
`COc1cc(N=Cc2c(O)c3ccccc3oc2=O)c(OC)cc1Cl`: the inhibition was -4.24%.
As to `Cc1cc(O)c(Sc2ccccc2)c(=O)o1`, the inhibition is -17.8%.
With `CCn1c(SCC(=O)Nc2ccc(Br)cc2)nc2sc3c(c2c1=O)CCN(C)C3`, the inhibition was 99% (active).
Take `CCOC(=O)N1CCN(C(=O)CSc2nc(=O)n3cccc(C)c3n2)CC1`: the inhibition is 1.32%.
As to `Cc1cc(-c2cccs2)nc(-n2cccc2)n1`, the inhibition was 23.5%.
With `CCCCNC(=O)Nc1c(C)cc(SC#N)cc1C`, the inhibition is 96.7% (active).
Regarding `CC(C)CN(C(=O)CSc1ncnc2sccc12)C1CCS(=O)(=O)C1` (configuration not stated), the inhibition was 5.3%.
The value for `CC(C(=O)Nc1ccc(S(=O)(=O)N2CCCC2)cc1)N(C)Cc1ccc(F)cc1` (configuration not stated) was -1.06%; that for `Cc1ccc(C2C3=C(Nc4[nH]n(-c5ccccc5)c(=O)c42)c2ccccc2C3=O)cc1` (configuration not stated) was 87.2% (active); that for `CCOC(=O)Cc1csc(NC(=O)COc2ccc3c(C)cc(=O)oc3c2)n1` was -3.23%.
Turning to `Cc1c(C(=O)Nc2cccc(S(=O)(=O)N3CCOCC3)c2)oc2ccccc12`, the inhibition was -6.82%.
For `CCN(CC(=O)Nc1ccc(OC)cc1)C(=O)c1ccc(=O)n(Cc2ccccc2)n1`, the inhibition is 0.415%.
For the compound `Cc1cc(N/N=C\c2ccc(Br)cc2)nc(-n2nc(C)cc2C)n1`, the inhibition is -2.32%.
The value for `CCCCn1c(N)c(N(CC(C)C)C(=O)CSc2ccc([N+](=O)[O-])cc2)c(=O)[nH]c1=O` was -3.66%; that for `Cc1ccc(SCC(=O)Nc2nncs2)cc1` was -6.08%; that for `Cc1ccc(Cn2c(SCC(=O)N/N=C/c3ccccc3OCC(=O)O)nc3ccccc32)cc1` was -5.09%.
For `COc1ccccc1CCNC(=O)C(=O)NCCC1CCCCN1S(=O)(=O)c1cccs1` (configuration not stated), the inhibition is -56.8%.
The value for `O=C(Nc1ccc2c(c1)OCCO2)C1CCCN(c2ncccn2)C1` (configuration not stated) was -3.09%.
The value for `Cc1ccc(S(=O)(=O)N2CCCCC2)cc1C(=O)N(C)CC(=O)Nc1cccc(F)c1` was -10.8%; that for `COc1ccc(N=Cc2c(O)[nH]c3ccccc23)cc1OC` was 99.3% (active); that for `CCN(CC(=O)Nc1ccccc1OC)C(=O)CC1CC2CCC1C2` (configuration not stated) was 1.64%.
For the compound `O=C1COc2ccc(C(=O)COC(=O)CCOc3ccccc3)cc2N1`, the inhibition was -1.49%.
To `CC1=NN(C(N)=S)C(=O)C1N=Nc1cc(Cl)ccc1Cl` (configuration not stated) belongs 34.1%.
Take `CCC(C)c1ccccc1N1CC(C(=O)N2CCN(S(=O)(=O)c3ccc(F)cc3)CC2)CC1=O` (configuration not stated): the inhibition is 1.3%.
Turning to `O=C(CSc1nc2ccccc2c(=O)n1-c1ccccc1F)N1CCOCC1`, the inhibition was -2.73%.
Turning to `CCN(C(=O)COC(=O)/C=C/c1nc2ccccc2s1)C1CCS(=O)(=O)C1` (configuration not stated), the inhibition was 94.6% (active).
To `COc1ccc(C(=O)CSc2nnc(COc3ccccc3)n2Cc2ccco2)cc1` belongs 13.2%; to `Cc1cc(C(=O)OCC(=O)Nc2nccs2)c2ccccc2n1`, -1.42%; to `COc1ccc(C(=O)NCc2ccc(C)cc2)cc1S(=O)(=O)N1CCCC1`, -2.12%.
As to `Oc1ccc(/C=N/Nc2nc(-c3ccccc3F)nc3ccccc23)c(O)c1`, the inhibition is 6.31%.
As for `O=C(Nc1ccc(C(=O)N2CCOCC2)cc1)Nc1cccc(C(F)(F)F)c1`, the inhibition is -2.29%.
The value for `CC(C)CN(C(=O)c1ccc2c(c1)OCO2)C1CCS(=O)(=O)C1` (configuration not stated) was 3.07%; that for `C=CCn1c(SCc2cccc(F)c2)nc2cc(C(=O)N3CCC(C(N)=O)CC3)ccc2c1=O` was 82.8% (active); that for `S=c1[nH]nc2c3c4c(sc3ncn12)CCCC4` was 97.9% (active).
As for `COc1c(O)cc2oc(-c3ccc(O)c(O)c3)cc(=O)c2c1O`, the inhibition is 99% (active).
Take `Cc1ccc(Nc2ccccc2N)cc1`: the inhibition is 85.9% (active).
`COc1ccc(CNC(=O)CSc2n[nH]c(N)n2)cc1OC`: the inhibition was 4.3%.
For `CN(c1ccccc1)S(=O)(=O)c1ccc(C(=O)N2CCN(c3ccccc3Cl)CC2)cc1`, the inhibition is -8.17%.
Consider `COc1ccc(-c2c(C#Cc3ccccc3)c3ccccc3n2C)cc1`, for which the inhibition was -4.24%.
As for `COc1ccc(Cn2c(=S)[nH]c3cc(C(=O)N4CCCCC4)ccc3c2=O)cc1`, the inhibition was 9.27%.
To `CC1(C)CC[C@@]2(C(=O)O)C(C1)C1=CCC3[C@@]4(C)CC[C@H](O)C(C)(C)C4CC[C@@]3(C)[C@]1(C)C[C@H]2O` (some centres not stated) belongs -9.85%.
`CC12CCC(=O)N1C(C(=O)NCCN1C(=O)S/C(=C\c3ccccc3F)C1=O)CS2` (configuration not stated): the inhibition is -5.02%.
The value for `O=C(CC(=O)N/N=C\c1ccc(F)cc1)NCCc1ccccc1` was 38.6%.
On to `Cc1ccccc1NC(=O)NCc1ccco1`, for which the inhibition is -5.6%.
As for `CCOC(=O)c1c(N)nn(C(=O)c2ccccc2)c1-c1ccccc1`, the inhibition was 3.16%.
For `O=C(CSC1=Nc2ccccc2C2=NC(c3ccccc3)C(=O)N12)NCC1CCCO1` (configuration not stated), the inhibition is -17.3%.
With `CCCC(=O)N1c2ccc(-c3csc(N)n3)cc2CC1C` (configuration not stated), the inhibition was 98.9% (active).
To `CC(C)c1ccc(/C=C/C(=O)NNC(=O)c2cccnc2)cc1` belongs 3.18%.

These data come from PubChem BioAssay AID485317 (Broad Institute, 2010).
